Measured values taken from PubChem BioAssay (Tox21).
“And” between values parts separate entries of the source, which are not always exact repeats. Identical values can stand only once. Records with an inconclusive call do not appear. A call without a number means that no potency is given here. Some compounds were tested as several samples or in several runs, with calls that do not always agree. The source made the active and inactive calls. Calls come from the whole dose curve; as a rule, active = well fitted activation curve with a large enough effect in the repeat runs; inconclusive = weak or mixed curves; inactive = flat fitted curve, though single readings scatter.

assay: A CellTox Green Cytotoxicity Assay to monitor cytotoxicity in HepG2 cells - 8 hour (AID 1224890); conditions: CellTox Green fluorescence; series mostly up to 76.8 µM; note: nearly all actives have a fitted effect of over 45% in size
Description: National Center for Advancing Translational Sciences [NCATS]
NIH Chemical Genomics Center [NCGC]
U.S. Environmental Protection Agency [EPA]
National Institutes of Environmental Health Sciences [NIEHS]
National Toxicology Program [NTP]
Cell-based models are critical for drug discovery. Determining the natural cytotoxic effects resulting from test compounds is an essential research activity. A CellTox Green Cytotoxicity Assay to monitor cytotoxicity in real time of continues cell culture during 40 hours of the compound treatment was used to screen Tox21 10K library compounds in HepG2 cells. CellTox Green Cytotoxicity Assay is a nonlytic, homogeneous, biofluorescent method to measure cytotoxicity in cell culture after experimental manipulation. The assay system uses a proprietary asymmetric cyanine dye that is excluded from viable cells but preferentially stains the dead cell's DNA. […] Viable cells produce no appreciable increases in fluorescence. Therefore, the fluorescence signal produced by the binding interaction with dead cell DNA is proportional to cytotoxicity.
The mixture of HepG2 cell suspension and reagents were dispensed at 600cells/6 ul/well in 1536-well tissue culture treated black solid bottom plates using a Multidrop dispenser. After the assay plates were incubated at a 37 C/5% CO2 incubator for 5 hours, 23 nL of compounds dissolved in DMSO, positive and negative controls was transferred to the assay plate by a pintool work station. The plates were incubated at 37 C for 40 hours. The fluorescence intensity were measured at 0h, 8h, 16h, 24h, 32h and 40h time points using ViewLux plate reader during compound treatment.
Potency is the fitted concentration of half-maximal effect.

Row | Structure (SMILES) | Potency
1 | CCCCCOc1ccccc1/C(=C\SC)n1ccnc1 | inactive
2 | Cc1cc(CCN2CCN(c3nsc4ccccc34)CC2)cc2c1NC(=O)CC2(C)C | inactive
3 | CN(C)c1ccc(C2(c3ccc(N(C)C)cc3)OC(=O)c3cc(N(C)C)ccc32)cc1 | inactive
4 | Cc1oc(-c2ccccc2)nc1CCC(=O)c1ccc(CC2SC(=O)NC2=O)cc1 (stereo not given) | inactive
5 | CCCCN(CCCC)C(=O)N(CCCC)CCCC | inactive
6 | CCCCCCCCn1sc(Cl)c(Cl)c1=O | 17.4 µM (active)
7 | CC(C)(C)NC(=O)[C@@H]1C[C@@H]2CCCC[C@@H]2CN1C[C@@H](O)[C@H](Cc1ccccc1)NC(=O)[C@H](CC(N)=O)NC(=O)c1ccc2ccccc2n1 | inactive
8 | CCC(N)(CO)CO | inactive
9 | CCCCc1oc2ccc(NS(C)(=O)=O)cc2c1C(=O)c1ccc(OCCCN(CCCC)CCCC)cc1 | 23.9 µM (active)
10 | Oc1ccc(Cl)cc1Sc1cc(Cl)ccc1O | inactive
11 | NC(=NCCCCCCN=C(N)/N=C(\N)Nc1ccc(Cl)cc1)/N=C(\N)Nc1ccc(Cl)cc1 | 54.6 µM (active)
12 | CCN(Cc1cccnc1)C(=O)c1cccc(Cl)c1[C@]1(C)C(=O)N(Cc2ccc(OC)cc2OC)c2ccc(Cl)cc21 | inactive
13 | C1CCCC1 | inactive
14 | O=[N+]([O-])c1ccccc1Nc1ccccc1 | inactive
15 | O=C(O)c1ccc(Cl)c(Cl)c1 | inactive
16 | CCCCCCCC[N+](CCCCCCCC)(CCCCCCCC)CCCCCCCC | 34.6 µM (active)
17 | O=C1c2ccccc2Cc2ccccc21 | inactive
18 | CC(C)n1nc(-c2cc3cc(O)ccc3[nH]2)c2c(N)ncnc21 | inactive
19 | Nc1c2ccccc2nc2ccccc12 | inactive
20 | CCCCN1C(=O)[C@@H]([C@H](O)C2CCCCC2)NC(=O)C12CCN(Cc1ccc(Oc3ccc(C(=O)O)cc3)cc1)CC2 | inactive

Row | Structure (SMILES) | Potency
21 | CCN(CC)CCNC(=O)c1c(C)[nH]c(/C=C2\C(=O)Nc3ccc(F)cc32)c1C | 19 µM (active)
22 | O=C(O)c1c(Cl)cccc1Cl | inactive
23 | COc1cc(-c2ccc(N=C=O)c(OC)c2)ccc1N=C=O | inactive
24 | O=c1[nH]cnc2nc[nH]c12 | inactive
25 | CSc1ccc(/C=C2/C(C)=C(CC(=O)O)c3cc(F)ccc32)cc1 | inactive
26 | O=c1c(-c2ccccc2)c1-c1ccccc1 | inactive
27 | CCc1cc(SCc2sc(-c3ccc(C(F)(F)F)cc3)nc2CN2CCN(c3ccc(OC)cc3)CC2)ccc1OCC(=O)O | inactive
28 | NNc1nc(-c2ccccc2)cs1 | inactive
29 | O=C(Nc1cccc(C(F)(F)F)c1)c1cc(Br)cc(Br)c1O | inactive
30 | C=CC(=O)OCCn1c(=O)n(CCOC(=O)C=C)c(=O)n(CCOC(=O)C=C)c1=O | inactive
31 | CCC(Cl)C(Cl)C(Cl)CC(Cl)C(Cl)C(C)Cl (stereo not given) | inactive
32 | O=c1cc(-c2ccc(O)cc2)oc2cc(O)cc(O)c12 | inactive and 38.9 µM (active)
33 | CC(=O)S[C@@H]1CC2=CC(=O)CC[C@]2(C)[C@H]2CC[C@@]3(C)[C@@H](CC[C@@]34CCC(=O)O4)[C@H]12 | inactive
34 | OC1(c2ccc(Cl)c(C(F)(F)F)c2)CCN(CCCC(c2ccc(F)cc2)c2ccc(F)cc2)CC1 | 19 µM (active)
35 | COc1cc(/C=C/C(=O)O[C@H]2CC[C@]34C[C@]35CC[C@]3(C)[C@@H]([C@H](C)CCC=C(C)C)CC[C@@]3(C)[C@@H]5CC[C@H]4C2(C)C)ccc1O | inactive
36 | Cc1cc2c(cc1C(F)(F)F)N(C(=O)Nc1ccc(Oc3cccnc3C)nc1)CC2 | inactive
37 | Clc1ccc2cc3ccccc3cc2c1 | inactive
38 | CCCCCOC(=O)CCCC | inactive
39 | CCc1oc2ccccc2c1C(=O)c1cc(Br)c(O)c(Br)c1 | inactive
40 | CC1(C)CCC(C)(C)c2cc(C(=O)Nc3ccc(C(=O)O)cc3)ccc21 | inactive
